Molecules are shown by their SMILES. Where “and” joins values, the source holds several entries; their conditions need not be identical. Equal entries are not always repeated.

The target in this assay is Apelin receptor (Homo sapiens) (UniProt P35414). The assay can be described thus: APJ beta-arrestin recruitment blockade alongside CXCR6 – cell-based, DiscoveRx, panel, CHO-K1, counter-screen for CXCR6 antagonist project, SAR follow-up (AID 651598). Conditions: CHO-K1 PathHunter beta-arrestin luminescence, antagonist mode; run 1, at 80 µM (top of the series).
Apelin receptor (Homo sapiens), sequence (P35414 whole entry, looked up): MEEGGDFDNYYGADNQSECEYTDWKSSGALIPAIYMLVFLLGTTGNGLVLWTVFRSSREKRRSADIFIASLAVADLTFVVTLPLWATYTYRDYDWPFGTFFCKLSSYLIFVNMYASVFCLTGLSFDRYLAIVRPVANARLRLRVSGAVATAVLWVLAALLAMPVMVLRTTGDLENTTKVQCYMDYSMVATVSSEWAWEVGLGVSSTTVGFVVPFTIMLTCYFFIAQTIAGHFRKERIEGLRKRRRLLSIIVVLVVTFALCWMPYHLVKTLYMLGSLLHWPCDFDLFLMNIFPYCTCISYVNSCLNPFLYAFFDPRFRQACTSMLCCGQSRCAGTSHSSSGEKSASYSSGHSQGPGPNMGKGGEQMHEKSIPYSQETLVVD
As to `COc1cc(C(=O)NC2CC3CCC(C2)N3CC(=O)Nc2ccccc2)cc(OC)c1OC` (stereo not drawn), the inhibition is 15.6% and 6.78%. Next, `COc1cc(C(=O)NC2CC3CCCC(C2)N3CC(=O)Nc2ccccc2)cc(OC)c1OC` (stereo not drawn): -17.1% and -7.52% and 20.1%; `COc1cc(C(=O)NC2CCN(CC(=O)Nc3ccccc3)CC2)cc(OC)c1OC`: -17.6%.

Source of the values: PubChem BioAssay AID651598 (Sanford-Burnham Center for Chemical Genomics, 2012).
